High-throughput results from PubChem BioAssay.
IL1B secr inh – blocks inflammasome-driven IL-1 beta release. THP-1 LPS/ATP IL-1B secretion, AlphaLISA, 16 h; stronger effect = lower value. activity change, % at 57.5 µM. hit rate 4.7% among 360,000. AID 743279; in the data active = activity change below about -50%; inconclusive = mostly about -30% to -49%; also: % is scaled to controls: 0 for no effect and ±100 for the full control effect
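Secreted IL-1B measured by AlphaLISA bead assay after 16 h compound exposure of THP-1 cells; compounds (final up to 57.5 uM) added 1 h before LPS (250 ng/mL) and ATP (1.25 mM) stimulation; lower signal means less secretion.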
USP1 inh – inhibitors of human USP1/UAF1 deubiquitinase | hit rate 0.23% among 390,000 | Potency, µM (doses to about 57.1 µM), for the others: top-dose activity change, negative = inhibition, hits mostly inhibitors | O94782 | AID 743255 | recombinant USP1/UAF1, Ub-Rhodamine cleavage fluorescence; also: potency is read from the fitted curve at half-maximal effect; % is scaled to controls: 0 for no effect and ±100 for the full control effect; nearly all actives have a fitted effect of over 60% in size
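USP1/UAF1 complex (1 nM) preincubated 15 min at room temperature with compound, then Ub-Rho substrate (150 nM final) added. Kinetic fluorescence at 480/540 nm over 6 reads at 60 s intervals; 50 mM HEPES pH 7.8, 0.5 mM EDTA, 0.1 mg/ml BSA, 1 mM TCEP, 0.01% Tween-20.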
ATXN viability – viability counter-screen for ATXN expression inhibitors | hit rate 0.49% among 400,000 | AID 651635 | Potency, µM (doses to about 56.7 µM), hits mostly cytotoxic | S2 cells (HEK-293 line with an ATXN2-luciferase reporter) viability, CellTiter-Fluor protease fluorescence, 24 h; also: potency is read from the fitted curve at half-maximal effect; nearly all actives have a fitted effect of over 40% in size
ATXN2 expr inh – ATXN2 expression inhibition; Potency, µM (titrated, usually from 57 µM), inactives show at the top dose activity change, negative = inhibition, usual class: inhibitors; hit rate 0.72% among 360,000; HEK-293 ATXN2-luciferase reporter, luminescence, 24 h; AID 1745845; also: potency is read from the fitted curve at half-maximal effect; % is scaled to controls: 0 for no effect and ±100 for the full control effect; nearly all actives have a fitted effect of over 55% in size
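qHTS (up to 57 uM final) was run with 24 h compound exposure of reporter cells at 37 °C. Each well was multiplexed: SteadyGlo luminescence measured ATXN2-luciferase expression after a fluorogenic Gly-Phe-AFC viability readout (25 uM final).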
USP2a inh – USP2a (human) protease inhibition. hit rate 0.01% among 330,000. O75604. USP2 core, Ub-CHOP2 coupled fluorogenic reporter, 485/531. Potency, µM (highest dose often 38.3 µM), inactives show at the highest dose activity change, negative = inhibition, most hits filed as inhibitors;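 also: potency is read from the fitted curve at half-maximal effect; plate controls were DMSO wells for no effect and full inhibition by NEM control for full effect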
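Deubiquitinase activity read as fluorescence (485/531 nm) after Ub-CHOP2 cleavage activates the enterokinase reporter on its substrate; USP2 core 10nM, Ub-CHOP2 and substrate 25nM each, 30min compound preincubation then 60min RT; data normalized to NEM, curves fitted.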
Numbers without * were called inactive; i = inactive; ? = inconclusive; · = no result shown; [ ] = dose if it differs, or a comment. In the library only some 4.8% were active in any assay of this set; here they are far more common. Unless noted, calls follow the shape of the dose curve; as a rule, active = well fitted curve in the direction sought with a large enough effect; inconclusive = small, poorly fitted or top-dose-only effect, or another doubt; inactive = no such curve, though single readings can be large; an effect the other way counts as inactive or inconclusive.

SMILES	IL1B secr inh	USP1 inh	ATXN viability	ATXN2 expr inh	USP2a inh
CCOC(=O)C1(c2ccccc2)CCN(CCC(=O)Nc2cccc(Br)c2)CC1	-101*	-17%	?	?	-1%
COc1ccc(/C=N\NC(=O)c2cccc(F)c2)cc1COc1ccccc1	78	-10%	?	5%	·
CNc1ccc2nc3ccccc3[n+](C)c2c1	0	?	10µM*	·	-2%
CC(=O)Oc1ccc2c3c1O[C@H]1[C@@H](OC(C)=O)C=C[C@H]4[C@@H](C2)N(C)CC[C@@]341	·	·	i	·	·
Cc1nc2cc(C(F)(F)F)ccc2n1C1CCN(Cc2nnnn2Cc2ccc3c(c2)OCO3)CC1	-71*	-6%	i	-26%	-14%
COc1cccc(NC(=O)C2CCN(c3nnc(C)c4c(C)n(-c5ccccc5)nc34)CC2)c1	·	4%	?	?	·
C[C@H]1C(=O)O[C@@H]2CCN3CC=C(COC(=O)[C@@](C)(O)[C@@]1(C)O)[C@H]23	·	·	i	·	·
CCN(CC)c1ccc(CNCCc2ccccc2F)cc1	-92*	-7%	?	-24%	3%
COc1ccc(CCNCc2cc(OC)cc(OC)c2)cc1	-51*	-18%	i	·	·
CC(C)(C)N1CC(C(=O)c2ccccc2)C1c1ccccc1 (centres undefined)	-80*	-6%	i	10%	·
CCOC(=O)[C@]12Cc3cc(OC)ccc3[C@H]1N(CC(=O)OC)C(=O)c1cc(OC)ccc12	-57*	·	13µM*	20µM*	·
Oc1ccc(O)c2c1C1(Cl)C(Cl)=C(Cl)C2(Cl)C1(Cl)Cl	-61*	-7%	?	?	·
Cc1ccc(N2C(=O)/C(=C/c3ccc(CN(CCC#N)S(C)(=O)=O)o3)C(=O)NC2=S)cc1C	·	·	·	·	0%
C[C@]12CCC3C(CC[C@H]4C[C@@H](O)CC[C@]34C)[C@H]1C=CC2=O (some centres undefined)	-24	5%	i	-26%	-4%
Cc1ccc(N2C(=O)NC(=O)/C(=C\C=C\c3ccco3)C2=O)cc1C	-105*	-2%	14µM*	7.9µM*	-1%
O=C(/C=C/c1ccc2c(c1)OCO2)c1c(O)n(CCC2=CCCCC2)c(=O)[nH]c1=O	0	?	i	-30%	1%
C=C1C(=O)OC2CC(C)C3C=CC(=O)C3(C)C(O)C12 (centres undefined)	-101*	-11%	?	?	·
C[C@H]1[C@@H](OS(=O)(=O)O)C[C@@H]2C[C@H]([C@@H](O)c3cc(=O)[nH]c(=O)[nH]3)NC3=NC[C@H]1N32	-23	-11%	i	10µM*	·
CCC(C)N1C(=O)/C(=C\c2cnc(N(C)C)nc2)C(=O)NC1=S (centres undefined)	-52*	-1%	i	?	3%
N#CC(C#N)=C(C#N)c1ccc(Nc2ccccc2)cc1	-90*	-10%	i	5%	0%
C[C@@H]1CC2=CC(=O)CC[C@@H]2[C@H]2CC[C@@]3(C)[C@@H](CC[C@]3(C)O)[C@@H]21	·	·	i	-10%	·
COc1cc2cc(C(=O)N3CC(COS(C)(=O)=O)c4ccc(O)cc43)[nH]c2c(OC)c1OC (centres undefined)	-99*	-21%	0.34µM*	0.3µM*	·
CCc1ccccc1Nc1nn2c(=O)c3ccc(C(=O)Nc4cc(C)cc(C)c4)cc3nc2s1	·	-37%	?	?	·
C[C@H]1COC2=C1C(=O)C(=O)c1c2ccc2c1CCCC2(C)C	-21	32µM*	?	3%	2%
CC1(C)C(C(=O)N2CCN(c3ccc(Cl)cc3)CC2)C1(C)C	-3	-17%	i	?	1%
Cc1ccc(NS(=O)(=O)c2c(F)cc(F)c(Cl)c2F)cc1S(=O)(=O)N1CCOCC1	-3	?	i	-11%	4%
O=C(/C=C/c1c[nH]c2ccccc12)c1c(O)n(CCc2ccccc2)c(=O)[nH]c1=O	·	25µM*	·	29%	7%
